Test results published in PubChem BioAssay AID1063 (University of Pittsburgh Molecular Library Screening Center, 2008).
Among all 200,000 compounds or so, about 18,000 (9%) were called active. This is one part of a sample in which actives are shown more often than they occur. Values without a mark were called inactive. Rule as the data show it: active = inhibition above about 50%; inactive = the rest.

assay: antileishmanial activity against promastigotes – primary screen (AID 1063); settings: Leishmania major promastigotes, resazurin fluorescence viability; at 10 µM; hits give high values;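 also: promastigotes grown with compound for 44 hours at 28 °C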

Row | Structure (SMILES) | inhibition
1 | CCc1ccccc1NC(=O)c1cccs1 | -2.12%
2 | Cc1cccc(OCCCC(=O)Nc2ccc(S(=O)(=O)N3CCCC3)cc2)c1 | 44.8%
3 | COC(=O)CCNC(=O)c1ccc2[nH]c(C)c(C)c2c1 | -6.37%
4 | C=Cn1c(C(=O)O)ccc1-c1ccc(OC)cc1 | -4.56%
5 | CCC(c1nnnn1Cc1ccco1)N(CCc1ccccc1)Cc1cc2cccc(C)c2[nH]c1=O (stereo not drawn) | 39.7%
6 | COc1ccc(CN2CCNC(=O)C2CC(=O)N(C)Cc2ccccn2)cc1OC (stereo not drawn) | 0.79%
7 | S=c1[nH]nc(/C=C/c2ccccc2)o1 | -11.6%
8 | Cc1ccc(C)c(NC(=O)CSc2nc3c(oc4ccccc43)c(=O)n2-c2ccccc2)c1 | 97.7% (active)
9 | CCOc1ccc(N2CC(C(=O)NCCN3C(=O)S/C(=C\c4cccnc4)C3=O)CC2=O)cc1 (stereo not drawn) | -4.79%
10 | O=C(NCCc1c[nH]c2ccccc12)c1cc2ccccc2oc1=O | 1.33%
11 | Cc1cc(C(=O)CC#N)c(C)n1-c1c(C)n(C)n(-c2ccccc2)c1=O | -0.96%
12 | COc1ccc(-c2cn3cccnc3n2)cc1 | 10.2%
13 | CCc1cccc(C)c1NC(=S)N(CCCN1CCN(C)CC1)Cc1cccs1 | 22.3%
14 | NC(=O)c1ccc(N2CCOCC2)nc1 | 2.59%
15 | O=[N+]([O-])c1ccc(N2CCNCC2)cc1NCc1cccnc1 | -1.11%
16 | Cn1c(=O)c(=O)n(C)c2cc(S(=O)(=O)NCCc3ccccc3)ccc21 | 18.8%
17 | CCc1ccccc1NC(=O)CSc1nnc(-c2ccncc2)o1 | -6.71%
18 | CN(C)CCOCCOc1ccc(Cl)c2ccccc12 | 98.1% (active)
19 | CN1CCCN(C(=O)C2CCCCC2)CC1 | 0.8%
20 | CCN(Cc1ccccc1)S(=O)(=O)c1cc(C(=O)O)ccc1OC | -8.56%
21 | COC(=O)c1cc(NC(=O)CN2CCN(C(C)=O)CC2)cc(C(=O)OC)c1 | 2.15%
22 | CCCCCCC(=O)Nc1nc(C)c(-c2csc(Nc3cc(Cl)ccc3OC)n2)s1 | 56.5% (active)
23 | CCOC(=O)Cc1csc(SCC(=O)NC(C)C23CC4CC(CC(C4)C2)C3)n1 (stereo not drawn) | 98.6% (active)
24 | O=C(CC1SC(=Nc2ccccc2F)N(CCN2CCOCC2)C1=O)Nc1ccc(F)cc1F (stereo not drawn) | 50.8% (active)

Row | Structure (SMILES) | inhibition
25 | C/C(=N\NC(=O)c1cc2c(s1)CCC(C)C2)c1cccnc1 (stereo not drawn) | 13%
26 | C[C@@H](C(=O)N1CCNCC1)n1cc(CCC(=O)O)nn1 | -3.38%
27 | COc1cccc(NCCC(=O)c2cccc([N+](=O)[O-])c2)c1 | 85% (active)
28 | O=c1c2sccc2nc(SCc2cc(=O)n3ccccc3n2)n1-c1ccc(Br)cc1 | 12.1%
29 | COC(=O)c1c(NC(C)=O)sc(C(=O)Nc2ccccc2OC)c1C | -6.26%
30 | Cc1nn(-c2ccccc2)c(C)c1/C=N/NC(=O)CSc1nc2ccccc2c(=O)n1-c1ccccc1 | 14.7%
31 | COc1ccc(NC(=O)C(Br)C(C)C)cc1 (stereo not drawn) | -2.81%
32 | CSCCC(NC(=O)c1ccc(=O)n(C)n1)c1nc2ccccc2[nH]1 (stereo not drawn) | -5.06%
33 | O=C(N/N=C/c1ccc([N+](=O)[O-])o1)c1cccc(S(=O)(=O)N2CCOCC2)c1 | 99.2% (active)
34 | Cc1c(Br)cc(C(=O)N2CCCCCC2)c(C)c1C | 79% (active)
35 | C=CCn1c(N)c(C(=O)OCC(C)C)c2nc3ccccc3nc21 | 61% (active)
36 | O=C(Nc1ccc(F)c([N+](=O)[O-])c1)C1CC(=O)N(Cc2ccccc2)C1 (stereo not drawn) | 8.12%
37 | CC(=O)NCCC(=O)Nc1cc(S(=O)(=O)N2CCOCC2)ccc1N1CCOCC1 | 0.47%
38 | Cc1ccccc1NC(=O)c1ccc(COc2ccc3c(C)cc(=O)oc3c2)cc1 | -4.07%
39 | Cc1cc(C2=NNC(=Nc3ccc(S(=O)(=O)N4CCOCC4)cc3)SC2)c(C)n1CC1CCCO1 (stereo not drawn) | -7.5%
40 | O=C(COc1ccccc1F)NC1CC1 | -1.88%
41 | CCC1(CC)NC(=O)N(Cc2nc3ccccc3s2)C1=O | -8.89%
42 | Cc1noc(/C=C/N(C)C)c1S(=O)(=O)N1CCCC(C(=O)NCc2ccco2)C1 (stereo not drawn) | -6.58%
43 | Cc1c(NC(=O)CSc2nnnn2-c2ccc(C(=O)O)cc2)c(=O)n(-c2ccccc2)n1C | -3%
44 | CCOC(=O)CN(C)Cc1c[nH]c2ccccc12 | -1.3%
45 | O=C(CSc1nc(C2CC2)nc2ccccc12)Nc1ccc2c(c1)OCCO2 | 6.82%
46 | O=C(CN1C(=O)C2C3C=CC(C3)C2C1=O)NCCc1ccccc1Cl (stereo not drawn) | 0.65%
47 | COc1ccc(Sc2nc(-c3ccccc3)ncc2OC)cc1 | -4.44%
48 | S=C(NCc1ccco1)Nc1ccc2c(c1)OCCO2 | -4.58%

Row | Structure (SMILES) | inhibition
49 | CC(C)(C)C(=O)CSc1nc2ccccc2o1 | 4.86%
50 | Cc1cc2cc(CN(Cc3cccs3)Cc3nnnn3CC3CCCO3)c(=O)[nH]c2cc1C (stereo not drawn) | 21.2%
51 | COc1ccc(N2C(=O)C(CC(=O)Nc3ccccc3)N(Cc3ccc(OC)c(OC)c3)C2=O)cc1 (stereo not drawn) | -5.05%
52 | COc1ccc(-c2nc(CN3CCN(c4ncccn4)CC3)c(C)o2)cc1C | 30.8%
53 | Cc1ccc(C(=O)COc2cccc(NC(=O)c3ccco3)c2)cc1 | 64.6% (active)
54 | Cc1cccn2c(=O)c3cc(C(=O)N4COCC4(C)C)n(C)c3nc12 | 89.9% (active)
55 | Cc1ccc(-c2cc(C(F)(F)F)n3ncc(C(=O)N4CCCCC4c4cccnc4)c3n2)cc1 (stereo not drawn) | 89.6% (active)
56 | Cc1[nH]n(-c2ccc([N+](=O)[O-])cc2)c(=O)c1C=NCCN1CCN(C(=O)c2ccccc2F)CC1 | -1.62%
57 | CCOC(=O)Cc1cc(=O)[nH]c(=O)[nH]1 | -1.79%
58 | CCCCS(=O)c1snnc1C (stereo not drawn) | -4.06%
59 | CCC(Oc1ccccc1)C(=O)NCc1cccnc1 (stereo not drawn) | 3.42%
60 | CCCCN(C)C(=O)c1ccc2c(c1)N(CC)C(=O)c1ccccc1S2(=O)=O | -6.56%
61 | CCn1cc(C(=O)Nc2cc(C)ccc2C)c(=O)c2ccc(C)nc21 | 1.39%
62 | O=C(Nc1cccc(-c2nc3ncccc3o2)c1)c1ccco1 | 100% (active)
63 | CCN1/C(=C\c2ccc3ccccc3[n+]2CC)Sc2cc(C)ccc21 | 101% (active)
64 | OCCNc1nc2ccccc2n1-c1ncnc2sc3c(c12)CCC3 | 60.8% (active)
65 | Cc1ccc(S(=O)(=O)/N=C(/Nc2ccc3[nH]c(=O)[nH]c3c2)c2ccccc2)cc1 | -4.98%
66 | COc1ccc(C(=O)Nc2ncc3c(n2)-c2ccccc2CC3)cc1 | 33.3%
67 | Cc1cc([N+](=O)[O-])nn1CC(=O)Nc1ccc(Cc2ccncc2)cc1 | -0.44%
68 | CN(C)S(=O)(=O)c1ccc2oc(SCC(=O)Nc3ccccc3F)nc2c1 | 2.57%
69 | CCOC(=O)C1(Cc2cccc(OC)c2)CCN(Cc2csc(C(C)=O)c2)CC1 | 92.9% (active)
70 | COc1ccc(Br)cc1/C=N/Nc1ccc(Cl)c(C(=O)O)c1 | -11.3%
71 | Cc1ccc(CNC(=O)CCNS(=O)(=O)c2ccc(Br)s2)cc1 | -6.86%
72 | CN(C)c1ccc2c(=O)[nH][nH]c(=O)c2c1 | -5.2%

Row | Structure (SMILES) | inhibition
73 | Cc1ccc(-n2[nH]c(C)c(/C=N/N3C(=O)c4cccc5cccc(c45)C3=O)c2=O)cc1 | -6.15%
74 | CC(=O)c1ccc(N2CCN(CC(=O)Nc3ccccc3N3CCOCC3)CC2)cc1 | 12.9%
75 | Cc1ccccc1NC(=O)NNC(=O)OC(C)(C)C | -6.97%
76 | N=C1C(c2nc3ccccc3s2)=C(O)CN1NC(=O)c1ccc([N+](=O)[O-])cc1 | -3.94%
77 | CCc1ccccc1NC(=O)Cc1cn(C)c2ccccc12 | 1.32%
78 | Cc1cccc(Cn2c(N3CCN(c4ccccc4)CC3)nc3c2c(=O)n(C)c(=O)n3C)c1 | -1.6%
79 | O=C(NCCc1ccccc1)/C(=C\c1ccc([N+](=O)[O-])cc1)NC(=O)c1ccccc1 | -2.32%
80 | O=C(N/N=C/C=C/c1ccco1)c1cccs1 | -2.33%
81 | COc1ccc(NC(=O)NC2CC3CCCC(C2)N3Cc2ccccc2)cc1 (stereo not drawn) | 66.9% (active)
82 | Cc1ccc(C(=O)NCC(=O)O)s1 | -10.9%
83 | CCOc1ccc2nc(C(=O)N3CCCC(C)C3)sc2c1 (stereo not drawn) | 41.6%
84 | Cc1ccc(NN=C2C(=O)OC(C)(C)OC2=O)c(C)c1 | -4.89%
85 | OC(CNCC1CCCO1)Cn1c2ccc(Br)cc2c2cc(Br)ccc21 (stereo not drawn) | 101% (active)
86 | COc1ccc(Cc2nnc(N/N=C/c3ccccc3O)[nH]c2=O)cc1OC | 97.4% (active)
87 | CN(C)CCCCCN(C)Cc1cc2ccccc2o1 | 11.6%
88 | O=C(COC(=O)CNC(=O)c1ccccc1F)NCC(F)(F)F | -0.59%
89 | Cc1cc(NC(=O)CSc2nccn2-c2ccc([N+](=O)[O-])cc2)no1 | -2.13%
90 | CCOC(=O)CSc1nc2c(sc(=S)n2CCc2ccccc2)c(=O)n1Cc1ccco1 | 50.2% (active)
91 | CC(=O)c1cc(-c2ccccc2)n(CC(=O)NC2CCCCC2)c1C | -2.4%
92 | O=C(NC1CCCCC1)C1CCCN(S(=O)(=O)c2ccc(Br)s2)C1 (stereo not drawn) | 12.5%
93 | CCOc1ccc(C(=O)NC2CCN(CC(=O)NCc3cccs3)CC2)cc1 | -4.61%
